Bioassay records as filed in PubChem BioAssay.
In the library only some 6% were active in any assay of this set; here they are far more common.
D1 agonist: Allosteric Agonists of the Human D1 Dopamine Receptor: qHTS; D(1A) dopamine receptor (Homo sapiens), P21728; actives 1% (n = 360,000); HEK293 T-REx D1 cells, calcium flux, agonist mode; activation, % at 2 µM; in the data active means activation above about 30%; further: 0% is about no effect
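Agonism was scored from calcium flux recorded over 180 s (1 read/s) after pintool compound addition, following a 10-cycle baseline. Cells were inducible force-coupled HEK293 TREx D1, plated overnight at 30 C and loaded with no-wash calcium dye.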
D3 ag: qHTS of D3 Dopamine Receptor Agonist: qHTS; D(3) dopamine receptor (Homo sapiens), P35462; D3R DiscoveRx beta-arrestin cells, luminescence, 90 min; max activation, %; actives 0.58% (n = 410,000); in the data active means max activation above about 30%; further: 0% is about no effect
Target sequence (P35462 whole entry, looked up): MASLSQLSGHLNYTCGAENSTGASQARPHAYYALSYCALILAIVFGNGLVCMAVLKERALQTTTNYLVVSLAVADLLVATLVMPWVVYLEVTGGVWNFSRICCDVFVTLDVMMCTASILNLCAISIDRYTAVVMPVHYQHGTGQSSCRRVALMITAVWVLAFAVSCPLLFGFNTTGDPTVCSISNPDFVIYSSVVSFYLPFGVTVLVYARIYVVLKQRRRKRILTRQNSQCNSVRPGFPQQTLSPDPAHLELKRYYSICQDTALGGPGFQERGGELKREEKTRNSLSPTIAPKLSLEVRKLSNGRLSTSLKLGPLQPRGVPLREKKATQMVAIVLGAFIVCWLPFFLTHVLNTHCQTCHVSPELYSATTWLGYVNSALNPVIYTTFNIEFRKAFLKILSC
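Cells at 1500/well, incubated overnight, then treated with pinned compounds (dopamine as control) for 90 min at 37 degrees C. DiscoveRx reagent added for 30 - 60 minutes at room temperature; luminescence read.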
D1 PAM: Potentiators of Human D1 Dopamine Receptor: qHTS | D(1A) dopamine receptor (Homo sapiens), P21728 | HEK293 TREx D1 cells, calcium flux, dopamine EC20 potentiation | potentiation, % at 10 µM | actives 0.036% (n = 360,000) | AID 504651, 2011; in the data active means potentiation above about 30%; further: 0% is about no effect
D1 antagonist: Antagonist of Human D 1 Dopamine Receptor: qHTS; D(1A) dopamine receptor (Homo sapiens), P21728; HEK293 TREx D1 cells, calcium flux, dopamine EC80; active compounds read low; activity change, negative = inhibition, % at 10 µM; actives 3.2% (n = 360,000); AID 504652, 2011; in the data active means activity change below about -30%; further: on the % scale 0 is the no-effect control and ±100 the full control effect
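Cells carrying a force-coupled, tetracycline-inducible human D1 receptor report calcium flux. Each well gets a 10 s baseline, compound with 180 s monitoring, then an EC80 dopamine stimulus with a second 180 s kinetic read.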
DRD3 antagonist: qHTS of D3 Dopamine Receptor Antagonist: qHTS; D3R cells, DiscoveRx beta-arrestin luminescence, antagonist mode; active compounds read low; actives 2.5% (n = 360,000); max response, negative = inhibition, %; D(3) dopamine receptor (Homo sapiens), P35462; in the data active means max response below about -50%; inconclusive means no clear call, values can overlap the other calls; further: on the % scale 0 is the no-effect control and ±100 the full control effect
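Cells plated overnight at 1500 cells/well, then exposed to library compounds with dopamine controls for 90 minutes at 37 degrees C. DiscoveRx reagent added for 30–60 minutes at room temperature; luminescence read, quantitative HTS format.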
An asterisk follows results filed as active; u = inconclusive; x = no result given; ! = a repeat was not active.

SMILES	D1 agonist	D3 ag	D1 PAM	D1 antagonist	DRD3 antagonist
CCOC(=O)c1ccc(CC(=O)c2ccc(O)c(O)c2O)o1	6.9	-1.6	0.6	-47.5*	-10.6
O=S(=O)(Nc1ccc(N2CCOCC2)nn1)c1ccccc1	1.9	1.5	-1.6	-47.1*	-28.2
COc1ccc(NC(=S)Nc2ccc3nsnc3c2)cc1	6.8	-38.5	-2.2	0.2	-61.5*
c1cc2c3c(cccc3c1)NC1(CCCCCC1)N2	2.0	-2.9	-0.9	-5.3	u
Oc1cccc2ccc(/C=C/c3ccccc3Br)nc12	5.7	-39.6	1.1	-0.9	-113.8*
CC(=O)N1CCC(N(CCN2CCOCC2)C(=S)Nc2ccc(C)cc2C)CC1	3.5	-2.1	-4.7	-30.9*	8.3
Cc1ccc(/C=N/N2CCN(c3ccc(Cl)cc3)CC2)o1	0.9	3.7	-1.0	-48.2*	0.0
Cc1cc(NS(=O)(=O)c2ccc(Nc3nc(-c4ccc(O)cc4)cs3)cc2)no1	0.4	1.6	-2.1	5.5	3.2
CCC(Sc1nncn2c1cc1occc12)C(=O)Nc1ccc(C)c(Cl)c1 (configuration not stated)	1.1	-5.0	4.8	10.9	x
CCOC(=O)Cc1ccc(NC(=O)N2CCOc3ccc(C)cc32)cc1	0.7	-10.2	-2.3	-27.9	x
COCCCNc1nc2ccccc2nc1NS(=O)(=O)c1ccc(OC)cc1	2.0	1.6	-0.2	-1.5	13.3
OC1(C#Cc2c(-c3ccsc3)oc3ccc(N4CCOCC4)cc23)CCCCC1	x	2.1	x	x	61.6
O=C1CC(c2ccccc2)CC2=C1CN(C1CCCCC1)CN2 (configuration not stated)	0.3	-3.4	-3.8	-16.3	-78.7*
O=c1c2ccccc2nc2c3ccccc3c(NCc3ccco3)nn12	0.6	6.7	1.2	-15.2	15.7
O=[N+]([O-])c1ccc(Cl)cc1C=NNc1ccccn1	x	0.1	x	x	-7.0
c1nc2sc3c(c2c2nnnn12)CCCC3	1.0	10.7	-4.6	-3.6	-3.3
COc1ccc(S(=O)Cc2ccc(C(=O)NCc3cccc(OC)c3)o2)cc1 (configuration not stated)	1.5	0.4	-1.9	-34.7*	3.6
COC(=O)C1=C(C(=O)OC)SC2(S1)C(C(=O)OC)=C(C(=O)OC)SC1=C2c2cc(C)cc(C)c2NC1(C)C	-0.4	-6.3	2.9	-4.8	-77.9*
O=C(NCCc1ccccc1)C1CCN(C2CCN(Cc3ccco3)CC2)CC1	2.1	-6.2	2.8	-34.8*	10.0
COC(=O)c1nc(Cl)c(Cl)c(N)c1Cl	-0.4	10.9	-3.4	-31.3*	12.1
CCC(C(=O)Nc1cc(F)ccc1F)n1nc(C)c2c(C)n(-c3ccc(C)cc3)nc2c1=O (configuration not stated)	4.8	58.8*!	3.1	28.4	30.6
CCc1nnc(NC(=O)c2ccc(S(=O)(=O)N(CC)Cc3ccccc3)cc2)o1	2.4	8.0	-1.6	-0.5	-99.1*
CNc1c(NC(=O)c2ccc(OC)c(OC)c2)c(=O)oc2ccccc12	1.7	2.3	-3.0	-17.6	x
CCCOC(C(=O)OC1CCN(C)CC1)(c1ccccc1)c1ccccc1	x	-19.9	x	x	x
CCc1ccccc1NC(=O)Cn1c(=O)n(-c2ccc(C)c(C)c2)c(=O)c2oc3ccccc3c21	0.8	5.7	0.1	14.9	x
SMILES	D1 agonist	D3 ag	D1 PAM	D1 antagonist	DRD3 antagonist
CCOC(=O)c1cnn(-c2ccc(C(=O)Nc3cccc(C(C)=O)c3)cc2)c1N	6.5	-5.2	-2.4	-5.5	x
CCN(C(=O)CSc1nc2ccccc2[nH]1)c1ccccc1	5.9	2.0	-6.0	-2.9	x
Cc1ccc(COc2ccc(-c3cc(C(F)(F)F)n4nc(C)cc4n3)cc2)cc1	-0.2	3.0	-1.4	5.5	x
CCc1ccc(S(=O)(=O)c2nnn3c2nc(Nc2ccc(F)cc2)c2cc(Cl)ccc23)cc1	2.7	3.1	-3.3	5.7	x
CCCC[C@]12Cc3ccccc3[C@H](O1)C1=C(O2)C(=O)c2ccccc2C1=O	2.0	x	-3.1	2.1	x
Cc1cc(C)c(NC(=O)Cn2c(=O)nc(-c3ccccc3)c3cc(Cl)ccc32)c(C)c1	-0.9	2.5	-0.1	-4.1	x
